The source made the active and inactive calls. The call rests on the fitted dose curve.
Assay: qHTS drug screen for cell cycle checkpoint inhibitors in PARPi-resistant BRCA-mutant ovarian cancer cell lines. (AID 1963452)
Settings: PEO1/OlaR viability, CellTiter-Glo luminescence, 96 h, stronger effect = lower value
How it was run: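 PEO1, PEO4 and PEO1/OlaR ovarian cancer cells, 600 per well, exposed 96 h at 37C to a dilution series. Viability read by CellTiter-Glo luminescence, normalized to DMSO and empty wells; activity summarized as Z-AUC.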

[1] = measured here: PEO1 parental Z-AUC

Row | SMILES | Z-AUC | Z-AUC [1] | Z-AUC (measured here: PEO4 Z-AUC)
1 | Cc1nc(C(=O)NCC(=O)O)c(O)c2ccc(Oc3ccccc3)cc12 | 1.39 (inactive) | 0.88 | 0.853
2 | OC(c1cc(C(F)(F)F)nc2c(C(F)(F)F)cccc12)C1CCCCN1 (stereo unspecified) | 0.945 (inactive) | 0.285 | 0.429
3 | CN(C)c1ccccc1CN1CCCN(Cc2ccccc2N(C)C)C1c1ccncc1 | -0.339 (inactive) | 0.0487 | -0.169
4 | OC1CCC(Nc2ncc3nc(Nc4c(F)cc(F)cc4F)n([C@@H]4CCOC4)c3n2)CC1 (stereo partly specified) | 0.218 (inactive) | 0.89 | 0.44
5 | CN1CC(=O)NC1=NC(=O)Nc1cccc(Cl)c1 | 0.638 (inactive) | 0.15 | 0.317
6 | O[C@@H](COc1cccc2ncccc12)CN1CCN(C2c3ccccc3[C@@H]3[C@H](c4ccccc42)C3(F)F)CC1 (stereo partly specified) | -1.07 (inactive) | -1.13 | -0.777
7 | CNc1nc(Nc2ccc(C(=O)N3CCOCC3)cc2OC)ncc1Cl | -0.915 (inactive) | -0.00443 | 0.143
8 | N#CC1(c2cccc(C(=O)Nc3cc(Oc4ccc5nc(NC(=O)C6CC6)sc5n4)ccc3F)c2Cl)CC1 | -0.948 (inactive) | -1.21 | -0.816
9 | Cn1c(=O)c(-c2c(Cl)cccc2Cl)cc2cnc(Nc3cccc(C(=O)O)c3)nc21 | 0.595 (inactive) | 0.413 | 0.693
10 | CCn1c(-c2nonc2N)nc2cncc(CNC3CCNCC3)c21 | -0.284 (inactive) | 0.212 | 0.661
11 | C[C@@H](N)c1ccc(C(=O)Nc2ccnc3[nH]ccc23)cc1 | 0.345 (inactive) | 0.635 | 0.729
12 | Cc1csc(-c2nnc(Nc3ccc(Oc4ncccc4-c4ccnc(N)n4)cc3)c3ccccc23)c1 | -0.397 (inactive) | -0.785 | -1.53

From PubChem BioAssay (NCATS)
